CF NFkB block: inhibitors of PAF-induced NF-kB signaling, primary screen, cell-based, GFP fluorescence, uHTS; KKLEB NF-kB-GFP reporter, GFP fluorescence overnight; inhibition, % at 5 µM; 0.86% of 360,000 active;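 active means at least 50% inhibition at 5 µM, scaled per plate between neutral and stimulator controls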;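 further: PAF is a Pseudomonas aeruginosa culture filtrate used as stimulus; plate controls were PAF-stimulated DMSO wells for no effect and unstimulated DMSO wells for full effect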
TWEAK-Fn14 inh: inhibitors of TWEAK-Fn14 signaling, primary screen, luciferase reporter cells, uHTS; 2% of 360,000 active; AID 1159606, 2016; inhibition, % at 10 µM; TWEAK-stimulated Fn14 reporter cells, luciferase luminescence, 8 h; in the data active means inhibition above about 50%
Peg3 prom inh: Peg3 promoter-driven luciferase inhibitors, primary screen, cell-based, HeLa, luciferase luminescence. HeLa PEG-Prom luciferase reporter, overnight. inhibition, % at 20 µM. 1.7% of 360,000 active. AID 588405, 2011;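 active means inhibition of at least 50% at 20 µM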
KKLEB tox: cytotoxicity in KKLEB CF airway cells, primary screen, cytotoxicity control for CF NF-kB inhibitor project, cell-based, uHTS, fluorescence assay plates; AID 602141, 2011; KKLEB CF airway cells viability, ATPlite luminescence, overnight; hits give low values; cells stimulated with P. aeruginosa culture filtrate; activity change (cytotoxicity), % at 5 µM; 0.36% of 360,000 active;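 active means corrected activity change at or below -50% at 5 µM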
HIF-2a block: HIF-2a reporter inhibitors, primary screen, luminescence, 786-0 RCC cells. 786-0 RCC cells HIF-2a reporter, luciferase luminescence, overnight. inhibition, % at 18.8 µM. 0.72% of 360,000 active;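 active means inhibition of the luminescence signal of 40% or more relative to plate controls, in a single-dose primary screen at 18.75 µM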
TROY NFkB inh: inhibitors of TROY-driven NF-kB signaling, primary screen, Q293 LMP1-TROYcd cells, NF-kB luciferase, uHTS. Q293 LMP1-TROYcd NF-kB luciferase reporter, 4 h. inhibition, % at 10 µM. 0.98% of 360,000 active. AID 1347056, 2019;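 active means compounds whose plate-normalised and pattern-corrected inhibition of the luciferase reporter signal at the single screening dose is 50% or more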
* marks the source's active call; other numbers are inactive results; · = no result shown. In the library only some 4% were active in any assay of this set; here they are far more common.

SMILES | CF NFkB block | TWEAK-Fn14 inh | Peg3 prom inh | KKLEB tox | HIF-2a block | TROY NFkB inh
COC(=O)C[C@]1(C(=O)OC)CN(C#N)N(c2ccc(Cl)cc2)C12c1ccccc1-c1ccccc12 | 88.2* | 95.5* | 102.9* | -96.5* | 85.4* | 89.0*
Cc1ccc(N2C(=O)NC(=O)/C(=C\c3cccn3C(C)(C)C)C2=O)cc1 | -12.1 | -4.6 | 6.9 | 8.6 | -3.5 | 16.1
CN1C2CCC1/C(=C/c1ccccn1)C(=O)/C2=C\c1ccccn1 | 98.9* | 100.3* | 99.4* | -91.3* | 88.4* | 41.6
O=C(CCc1ccccc1)N1Cc2cc(N3CCCCC3)ccc2-n2nncc2C1 | -10.3 | -8.9 | 21.2 | 3.5 | 16.7 | 11.0
Cc1cc(OC(=O)CCNC(=O)OC(C)(C)C)c2c3c(c(=O)oc2c1)CCC3 | -3.0 | 62.9* | -139.9 | -4.7 | -50.3 | 36.6
CN1C(=O)NC(=O)C(C)(C2=CCCCC2)C1=O (stereo not drawn) | -6.8 | -52.5 | -375.5 | 16.8 | -270.2 | -47.3
CCOC(=O)C(NC(C)=O)C(OC(C)=O)c1cccc(N(CCCl)CCCl)c1 (stereo not drawn) | 12.4 | 12.9 | -0.6 | -22.5 | 1.0 | -7.2
COc1ccc(CCN)cc1OC | -7.4 | -13.2 | 6.6 | -4.8 | 16.9 | 3.3
C[N+]1(C)CCN(c2ccccc2)CC1 | -1.3 | 6.0 | 4.4 | -14.6 | 11.3 | -4.0
Cc1ccc(C(O)(c2ccc(C)c(C)c2)C2CN3CCC2CC3)cc1C (stereo not drawn) | 8.6 | -12.4 | 98.1* | -13.6 | 17.5 | -0.2
CCC(C)C1NC(=O)C2CCCN2C(=O)C(CC(C)C)OC(=O)CCNC(=O)C(C)N(C)C(=O)C(C(C)C)N(C)C1=O (stereo not drawn) | 23.7 | -119.0 | 26.6 | -13.1 | -4.1 | 3.1
CCCCn1c(=O)c(C(=O)NCc2ccc(Cl)cc2)c(O)c2ccccc21 | 5.2 | 11.5 | 29.6 | -6.8 | 28.7 | 19.3
O=c1[nH]c2ccccc2n1C1CCN(C(c2nnnn2-c2ccc3c(c2)OCCO3)C2CC2)CC1 (stereo not drawn) | 84.1* | 43.5 | 77.9* | -86.6* | 7.4 | 8.1
COc1ccc(-n2nnnc2C(c2ccnc3ccccc23)N2CCC(n3c(=O)[nH]c4ccccc43)CC2)cc1 (stereo not drawn) | 13.2 | -8.1 | 25.1 | -5.5 | 17.5 | 10.2
COc1cc2c3cc1Oc1cc(ccc1O)C[C@@H]1c4c(cc(OC)c(O)c4Oc4cccc(c4)C[C@@H]3N(C)CC2)CC[N+]1(C)C | 9.3 | -4.2 | 5.2 | 6.8 | -0.4 | 3.3
CN1C(=O)CN=C(c2ccc[nH]2)c2cc(Cl)ccc21 (tested in a mixture with another compound) | -28.5 | 18.8 | -7.7 | 4.1 | -6.0 | -15.7
CCOP(=O)(OCC)C(NC(C)=O)C(Cl)(Cl)Cl (stereo not drawn) | -23.3 | 19.4 | -3.8 | 6.0 | 19.4 | 22.6
O=C(CF)N(O)c1ccc(C=Cc2ccccc2)cc1 | -14.2 | -3.1 | -322.1 | -12.8 | -217.5 | 25.2
COC(=O)C1=C(c2c(C)noc2C)C[C@@H]2CC[C@H]1N2C(=O)N1CCC(O)(c2ccc(Cl)cc2)CC1 | 9.6 | 7.9 | 9.3 | -0.4 | 8.2 | -7.5
OC[C@H]1O[C@@H](n2cnc3cc(Cl)c(Cl)cc32)[C@H](O)[C@@H]1O | 19.7 | 26.7 | -7.2 | 12.1 | 2.2 | 24.1
CCOC(=O)[C@]12Cc3cc(C)ccc3[C@H]1N(C)C(=O)c1ccccc12 | · | 11.9 | · | · | 18.9 | 5.5
O=C(c1ccco1)c1cn(Cc2ccccc2Cl)c2ccccc12 | 7.1 | -20.4 | 12.8 | -9.1 | -26.3 | -8.0
ClCCN(CCCl)c1ccc(-n2cnc3c(Cl)ncnc32)cc1 | 30.2 | 74.9* | 103.9* | -2.6 | 36.4 | 35.6
O=C(c1ccco1)c1cn(Cc2ccccc2)c2ccccc12 | 14.9 | 101.5* | -12.4 | -9.0 | -33.8 | -26.0
NCCc1ccc(OCc2ccccc2)c(OCc2ccccc2)c1 | 23.0 | -1.4 | 106.6* | -7.5 | 18.0 | -32.6
SMILES | CF NFkB block | TWEAK-Fn14 inh | Peg3 prom inh | KKLEB tox | HIF-2a block | TROY NFkB inh
COc1ccc2c3c1OC1C(=O)CC[C@@]4(O)[C@@H](C2)N(C)CC[C@]314 (stereo partly drawn) | 32.3 | -0.1 | 50.1* | -5.3 | -1.7 | -16.0
S=C(NCCc1ccccc1)N1Cc2cc(N3CCCCC3)ccc2-n2nncc2C1 | -8.0 | -40.4 | 7.2 | 7.2 | -1.0 | 0.1
C[n+]1c(-c2ccccc2)c2cc(N)ccc2c2ccc(N)cc21 | -7.5 | 9.2 | 74.5* | -9.4 | 27.3 | -0.1
CCn1c(=O)n(CC)c2cc([N+](=O)[O-])c(N3CCNCC3)cc21 | -1.7 | 19.3 | 11.6 | 4.1 | 12.3 | 1.5
COc1cc2c3cc1Oc1cc(ccc1O)C[C@@H]1c4c(cc(OC)c(O)c4Oc4ccc(cc4)C[C@H]3N(C)CC2)CCN1C | 21.2 | -37.0 | 67.5* | -65.7* | -10.9 | -2.9
CC[C@H]1c2ccccc2[C@@H]2CC[C@H]1N2c1ccccc1 | · | · | · | · | 2.0 | ·
C[C@@H]1O[C@@H](O[C@H]2C[C@@H](O)[C@]3(CO)[C@H]4[C@H](O)C[C@]5(C)[C@@H](C6=CC(=O)OC6)CC[C@]5(O)[C@@H]4CC[C@]3(O)C2)[C@H](O)[C@H](O)[C@H]1O | 91.0* | 84.9* | 102.5* | 18.1 | 87.5* | 48.8
COc1c(OP2(=S)OCC(C)(C)CO2)cnn(C2CCCCC2)c1=O | -10.7 | -11.1 | -19.5 | -1.8 | -77.6 | -4.8
Cc1c(C=O)c2ccccc2n1Cc1ccc(F)cc1 | -2.3 | 7.7 | 12.8 | -9.0 | 8.5 | -11.5
CCOC(=O)c1cc2c(cn1)[C@H](CCO)NC2 | 1.7 | 8.0 | -14.1 | 5.7 | 2.0 | -9.8
N#CC(C#N)=C(N)c1cccnc1 | -3.0 | 5.2 | 21.6 | -0.5 | 4.9 | -9.6
C[n+]1c(-c2ccccc2)cc(-c2ccc(Cl)cc2)cc1-c1ccccc1 | -23.2 | 17.7 | 1.7 | -0.6 | 17.1 | 20.8
COC(=O)[C@@H]1N=C(c2ccc(OC)cc2)O[C@]12C(=O)N(C)c1ccc(Cl)cc12 | · | 11.0 | · | · | -5.5 | -7.0
CCCCCc1nc2c(c(=O)c3ccccc3n2C)c(=O)n1C1CCCCCC1 | 44.0 | 43.8 | 71.9* | -22.6 | -3.3 | 88.9*
O=c1[nH]c2ccccc2n1C1CCN(C(CCc2ccccc2)c2nnnn2C2CCCC2)CC1 (stereo not drawn) | 84.3* | 50.7* | 87.3* | -95.7* | -98.8 | 53.1*
CN(C)C(=S)SSC(=S)N(C)C | -3.1 | -6.5 | 55.9* | 10.7 | 24.2 | -0.6
O=c1[nH]c2ccccc2n1C1CCN(C(c2cccs2)c2nnnn2-c2ccc3c(c2)OCCO3)CC1 (stereo not drawn) | 87.1* | 49.1 | 76.6* | -79.4* | -35.7 | 27.1
COc1cc2c3cc1Oc1c(OC)c(OC)cc4c1[C@H](Cc1ccc(cc1)Oc1cc(ccc1O)C[C@H]3N(C)CC2)N(C)CC4 | 9.5 | -24.4 | 70.2* | -8.3 | 16.9 | 10.9
CNC(=O)O/N=C(\C)Cc1nnn(-c2cc(C)on2)n1 | -10.3 | 20.9 | 12.4 | 15.4 | 28.6 | 73.3*
Cc1cc(C)cc(N2C(=O)NC(=O)/C(=C\C=C\c3ccco3)C2=O)c1 | 46.7 | 8.5 | 67.2* | -29.3 | 40.3* | 5.2

Compound activity: PubChem BioAssay, Sanford-Burnham Center for Chemical Genomics
